Experimental findings from the supplement of paper PMC12282887 are described below.

± gives the standard deviation of the averaged measurements.

The assay relates to E. coli BW25113 marRABp lux reporter. The assay is described as follows: promoter activity interaction Z-score (Lux/OD deviation from empty-vector control); higher = stronger promoter induction by the compound. The method, then:
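E. coli BW25113 (wild type or ΔmarA/ΔsoxS/Δrob) carrying pTU175 luxCDABE promoter reporters was grown in LB in 384-well plates at 37°C with each of 94 compounds at 4 two-fold concentrations, in biological duplicates. Luminescence and OD600 were read every 30 min for 12 h and integrated as AUC over 8 h (0-8 h WT, 1-9 h mutants). Lux AUC was divided by OD AUC; the interaction score is the residual of a Huber robust fit of each promoter against the empty-vector control, then Z-transformed per promoter.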

With `CCN1CCN(C(=O)N[C@@H](C(=O)N[C@@H]2C(=O)N3[C@@H]2SC(C)(C)[C@@H]3C(=O)O)c2ccccc2)C(=O)C1=O` [Piperacillin], the “promoter activity interaction Z-score” value (0.034 µg/ml, genetic background: wild type) was -0.259 ± 0.22; the “promoter activity interaction Z-score” value (0.034 µg/ml, genetic background: ΔmarA) is -0.115 ± 0.2; the “promoter activity interaction Z-score” value (0.034 µg/ml, genetic background: Δrob) was -0.137 ± 0.032; the “promoter activity interaction Z-score” value (0.034 µg/ml, genetic background: ΔsoxS) is -0.285 ± 0.24; the “promoter activity interaction Z-score” value (0.067 µg/ml, genetic background: wild type) came out at 0.0282 ± 0.023; the “promoter activity interaction Z-score” value (0.067 µg/ml, genetic background: ΔmarA) is -0.147 ± 0.33. In addition, the “promoter activity interaction Z-score” value is -0.102 ± 0.11 (0.067 µg/ml, genetic background: Δrob); -0.225 ± 0.29 (0.067 µg/ml, genetic background: ΔsoxS); -0.0179 ± 0.059 (0.13 µg/ml, genetic background: wild type); -0.0535 ± 0.27 (0.13 µg/ml, genetic background: ΔmarA); -0.134 ± 0.096 (0.13 µg/ml, genetic background: Δrob); -0.159 ± 0.072 (0.13 µg/ml, genetic background: ΔsoxS). In addition, the “promoter activity interaction Z-score” value is, setting by setting: (0.27 µg/ml, genetic background: wild type) -0.12 ± 0.057; (0.27 µg/ml, genetic background: ΔmarA) -0.117 ± 0.15; (0.27 µg/ml, genetic background: Δrob) -0.0506 ± 0.1; (0.27 µg/ml, genetic background: ΔsoxS) -0.145 ± 0.44.

Take `CN(C)[C@@H]1C(O)=C(C(N)=O)C(=O)[C@@]2(O)C(O)=C3C(=O)c4c(O)cccc4[C@@](C)(O)[C@H]3C[C@@H]12` [Tetracycline]: the “promoter activity interaction Z-score” value (0.056 µg/ml, genetic background: wild type) was determined as 0.665 ± 0.88; the “promoter activity interaction Z-score” value (0.056 µg/ml, genetic background: ΔmarA) amounted to 1.07 ± 0.1; the “promoter activity interaction Z-score” value (0.056 µg/ml, genetic background: Δrob) was 0.256 ± 0.36; the “promoter activity interaction Z-score” value (0.056 µg/ml, genetic background: ΔsoxS) came to 0.136 ± 0.061; the “promoter activity interaction Z-score” value (0.11 µg/ml, genetic background: wild type) is 2.13 ± 0.84; the “promoter activity interaction Z-score” value (0.11 µg/ml, genetic background: ΔmarA) amounted to 1.76 ± 0.44. In addition, the “promoter activity interaction Z-score” value came out at 0.771 ± 0.16 (0.11 µg/ml, genetic background: Δrob); 1.22 ± 0.7 (0.11 µg/ml, genetic background: ΔsoxS); 2.83 ± 0.4 (0.22 µg/ml, genetic background: wild type); 3.06 ± 0.18 (0.22 µg/ml, genetic background: ΔmarA); 1.16 ± 0.43 (0.22 µg/ml, genetic background: Δrob); 2.13 ± 0.087 (0.22 µg/ml, genetic background: ΔsoxS). For the same molecule, the “promoter activity interaction Z-score” value by setting is: (0.44 µg/ml, genetic background: wild type) 2.24 ± 1; (0.44 µg/ml, genetic background: ΔmarA) 0.451 ± 0.1; (0.44 µg/ml, genetic background: Δrob) 0.992 ± 0.29; (0.44 µg/ml, genetic background: ΔsoxS) 2.56.

Turning to `CC(C)Cc1ccc(C(C)C(=O)O)cc1` (stereo not drawn) [Ibuprofen], the “promoter activity interaction Z-score” value turned out to be 0.196 ± 0.28 (12.9 µg/ml, genetic background: wild type); 0.232 ± 0.58 (12.9 µg/ml, genetic background: ΔmarA); 0.124 ± 0.06 (12.9 µg/ml, genetic background: Δrob); 0.193 ± 0.14 (12.9 µg/ml, genetic background: ΔsoxS); 0.212 ± 0.12 (25.8 µg/ml, genetic background: wild type); 0.172 ± 0.49 (25.8 µg/ml, genetic background: ΔmarA). Moreover, the “promoter activity interaction Z-score” value (25.8 µg/ml, genetic background: Δrob) amounted to 0.0582 ± 0.32; the “promoter activity interaction Z-score” value (25.8 µg/ml, genetic background: ΔsoxS) turned out to be 0.0302 ± 0.03; the “promoter activity interaction Z-score” value (51.6 µg/ml, genetic background: wild type) amounted to 0.119 ± 0.036; the “promoter activity interaction Z-score” value (51.6 µg/ml, genetic background: ΔmarA) is -0.396 ± 0.089; the “promoter activity interaction Z-score” value (51.6 µg/ml, genetic background: Δrob) was determined as 0.159 ± 0.17; the “promoter activity interaction Z-score” value (51.6 µg/ml, genetic background: ΔsoxS) was -0.0798 ± 0.073. In addition, the “promoter activity interaction Z-score” value was -0.239 ± 0.093 (103.1 µg/ml, genetic background: wild type); 0.541 ± 0.8 (103.1 µg/ml, genetic background: ΔmarA); 0.0177 ± 0.01 (103.1 µg/ml, genetic background: Δrob); -0.0508 ± 0.43 (103.1 µg/ml, genetic background: ΔsoxS).
